# Test results as given in PubChem BioAssay AID1159580 (chemical genetic matrix, 2015).
# Among all 5,500 compounds or so, about 2,000 (36%) were called active. Another 18% or so got no clear call; they are omitted. The list shows a part of the results. Values without a mark were called inactive. Rule as the data show it: active = normalized growth mostly below about 0.91 (no sharp cut-off); inconclusive = no clear call, values can overlap the other calls; inactive = mostly above about 0.92.
# Assay: chemical genetic growth profiling, strain panel (AID 1159580);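 also: tested at 20 µM; growth read once vehicle control cultures reached saturation at 30 °C; 1 = growth at the plate median or of vehicle wells; lower values mean less growth of the strain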
# Conditions: S. cerevisiae deletion strains, growth OD
# [1] = locus YAL013W, strain DEP1, active compounds read low
# [2] = locus YDL101C, strain DUN1, active compounds read low
# [3] = locus YDR150W, strain NUM1, active compounds read low
# [4] = locus YEL061C, strain CIN8, active compounds read low
# [5] = locus YGR078C, strain PAC10, active compounds read low
# [6] = locus YHR030C, strain SLT2, active compounds read low
# [7] = locus YHR087W, strain rtc3, active compounds read low
# [8] = locus YJR043C, strain POL32, active compounds read low
# [9] = locus YJR075W, strain HOC1, active compounds read low
# [10] = locus YLR039C, strain RIC1, active compounds read low
# [11] = locus YLR058C, strain SHM2 (second series), active compounds read low
# [12] = locus YLR085C, strain ARP6, active compounds read low
# [13] = locus YLR262C, strain YPT6, active compounds read low
# [14] = locus YML094W, strain GIM5, active compounds read low
# [15] = locus YMR219W, strain ESC1, active compounds read low
# [16] = locus YMR263W, strain SAP30, active compounds read low
# [17] = locus YMR307W, strain GAS1, active compounds read low
# [18] = locus YNL153C, strain GIM3, active compounds read low
# [19] = locus YNL298W, strain CLA4 (second series), active compounds read low
# [20] = locus YNL322C, strain KRE1, active compounds read low
# [21] = locus YNR030W, strain Alg12, active compounds read low
# [22] = locus YPL055C, strain LGE1, active compounds read low
# [23] = locus YPL241C, strain CIN2, active compounds read low
# [24] = locus YPR135W, strain CTF4, active compounds read low
smiles,measurement,setting,value
O=C(O)c1oc(C(=O)O)c(OCc2ccccc2)c1OCc1ccccc1,normalized growth,[1],1.01
same,normalized growth,"locus YBR229C, strain ROT2, active compounds read low",1.02
same,normalized growth,"locus YCL061C, strain MRC1, active compounds read low",0.984
same,normalized growth,[2],0.973
same,normalized growth,"locus YDL134C, strain PPH21, active compounds read low",0.998
same,normalized growth,[3],0.973
same,normalized growth,[4],1.01
same,normalized growth,[5],0.976
same,normalized growth,[6],0.963
same,normalized growth,[7],1.03
same,normalized growth,[8],0.965
same,normalized growth,[9],0.988
same,normalized growth,[10],0.993
same,normalized growth,[11],1.02
same,normalized growth,[12],1.01
same,normalized growth,[13],0.981
same,normalized growth,[14],1.03
same,normalized growth,[15],0.997
same,normalized growth,[16],0.997
same,normalized growth,[17],1.03
same,normalized growth,[18],0.988
same,normalized growth,[19],0.986
same,normalized growth,[20],0.963
same,normalized growth,[21],0.998
same,normalized growth,[22],1.07
same,normalized growth,[23],1.01
same,normalized growth,[24],1
OC(COCc1ccccc1)Cn1c2ccccc2c2ccccc21 (stereo unspecified),normalized growth,"locus YAR019C, strain CDC15, active compounds read low",0.951
same,normalized growth,"locus YBL105C, strain PKC1, active compounds read low",0.95
same,normalized growth,"locus YBR135W, strain CKS1, active compounds read low",0.951
same,normalized growth,"locus YBR136W, strain MEC1, active compounds read low",0.952
same,normalized growth,"locus YBR160W, strain CDC28, active compounds read low",0.955
same,normalized growth,"locus YDL017W, strain CDC7, active compounds read low",0.953
same,normalized growth,"locus YDL028C, strain MPS1, active compounds read low",0.951
same,normalized growth,[2],0.98
same,normalized growth,"locus YDL108W, strain KIN28, active compounds read low",0.952
same,normalized growth,"locus YDL132W, strain cdc53, active compounds read low",0.952
same,normalized growth,"locus YDL214C, strain PRR2, active compounds read low",0.903
same,normalized growth,"locus YDR052C, strain DBF4, active compounds read low",0.965
same,normalized growth,"locus YDR054C, strain cdc34, active compounds read low",0.939
same,normalized growth,"locus YDR226W, strain ADK1, active compounds read low",0.965
same,normalized growth,"locus YDR477W, strain SNF1, active compounds read low",0.888
same,normalized growth,"locus YER123W, strain YCK3, active compounds read low",0.888
same,normalized growth,"locus YER133W, strain GLC7, active compounds read low",0.876
same,normalized growth,"locus YFL009W, strain cdc4, active compounds read low",0.964
same,normalized growth,"locus YFL029C, strain CAK1, active compounds read low",0.947
same,normalized growth,"locus YFR003C, strain YPI1, active compounds read low",0.947
same,normalized growth,"locus YFR019W, strain FAB1, active compounds read low",0.954
same,normalized growth,"locus YFR028C, strain CDC14, active compounds read low",0.96
same,normalized growth,"locus YGR040W, strain KSS1, active compounds read low",0.888
same,normalized growth,"locus YGR052W, strain FMP48, active compounds read low",0.874
same,normalized growth,"locus YGR092W, strain DBF2, active compounds read low",0.838
same,normalized growth,[6],0.632 (active)
same,normalized growth,"locus YHR079C, strain IRE1, active compounds read low",0.729
same,normalized growth,"locus YHR082C, strain KSP1, active compounds read low",0.91
same,normalized growth,"locus YHR205W, strain SCH9, active compounds read low",0.936
same,normalized growth,"locus YIL147C, strain SLN1, active compounds read low",0.953
same,normalized growth,"locus YJL095W, strain BCK1, active compounds read low",0.866
same,normalized growth,"locus YJL128C, strain PBS2, active compounds read low",0.917
same,normalized growth,"locus YJL157C, strain FAR1, active compounds read low",0.882
same,normalized growth,"locus YJR016C, strain ILV3, active compounds read low",0.953
same,normalized growth,"locus YJR066W, strain TOR1 (second series), active compounds read low",0.917
same,normalized growth,"locus YJR066W, strain TOR1, active compounds read low",0.886
same,normalized growth,"locus YKL048C, strain ELM1, active compounds read low",0.973
same,normalized growth,"locus YKL067W, strain YNK1, active compounds read low",0.905
same,normalized growth,"locus YKL101W, strain HSL1, active compounds read low",0.891
same,normalized growth,"locus YKL193C, strain SDS22, active compounds read low",0.953
same,normalized growth,"locus YKL203C, strain TOR2, active compounds read low",0.877
same,normalized growth,"locus YLR113W, strain HOG1, active compounds read low",0.769 (active)
same,normalized growth,"locus YLR133W, strain CKI1, active compounds read low",0.893
same,normalized growth,"locus YLR403W, strain SFP1, active compounds read low",0.907
same,normalized growth,"locus YML070W, strain DAK1, active compounds read low",0.876
same,normalized growth,"locus YMR001C, strain CDC5, active compounds read low",0.944
same,normalized growth,"locus YMR205C, strain PFK2 (second series), active compounds read low",0.939
same,normalized growth,"locus YMR277W, strain FCP1, active compounds read low",0.955
same,normalized growth,"locus YNL006W, strain LST8, active compounds read low",0.946
same,normalized growth,"locus YNL020C, strain ARK1, active compounds read low",0.881
same,normalized growth,"locus YNL161W, strain CBK1, active compounds read low",0.947
same,normalized growth,"locus YNL183C, strain NPR1, active compounds read low",0.885
same,normalized growth,"locus YNL207W, strain RIO2, active compounds read low",0.946
same,normalized growth,"locus YNL222W, strain SSU72, active compounds read low",0.958
same,normalized growth,"locus YNL307C, strain MCK1 (second series), active compounds read low",0.885
same,normalized growth,"locus YOL078W, strain AVO1, active compounds read low",0.959
same,normalized growth,"locus YOL136C, strain PFK27, active compounds read low",0.898
same,normalized growth,"locus YOR061W, strain CKA2, active compounds read low",0.924
same,normalized growth,"locus YOR119C, strain RIO1, active compounds read low",0.933
same,normalized growth,"locus YOR231W, strain MKK1, active compounds read low",0.837
same,normalized growth,"locus YOR329C, strain SCD5, active compounds read low",0.952
same,normalized growth,"locus YPL031C, strain PHO85, active compounds read low",0.845
same,normalized growth,"locus YPL204W, strain HRR25, active compounds read low",0.791
same,normalized growth,"locus YPL209C, strain IPL1, active compounds read low",0.955
same,normalized growth,"locus YPL256C, strain CLN2, active compounds read low",0.792 (active)
same,normalized growth,"locus YPR025C, strain CCL1, active compounds read low",0.953
same,normalized growth,"locus YPR106W, strain ISR1, active compounds read low",0.95
same,normalized growth,"locus YPR111W, strain DBF20, active compounds read low",0.933
same,normalized growth,"strain NNK1, active compounds read low",0.932
same,normalized growth,"strain TSCII, active compounds read low",0.945
OCC(O)Cn1c2ccccc2c2ccccc21 (stereo unspecified),normalized growth,[1],1.01
same,normalized growth,[2],1.04
same,normalized growth,[3],1.03
same,normalized growth,[4],0.986
same,normalized growth,[5],1.02
same,normalized growth,"locus YGR229C, strain SMI1, active compounds read low",0.994
same,normalized growth,[6],1.07
same,normalized growth,[7],0.953
same,normalized growth,"locus YJL187C, strain SWE1, active compounds read low",1
same,normalized growth,[8],0.987
same,normalized growth,[9],1.01
same,normalized growth,[10],0.982
same,normalized growth,[11],0.988
same,normalized growth,[12],0.97
same,normalized growth,[13],0.959
same,normalized growth,[14],0.975
same,normalized growth,[15],0.986
same,normalized growth,[16],1.01
same,normalized growth,[18],1.02
same,normalized growth,[19],0.984
same,normalized growth,[20],0.999
same,normalized growth,[21],0.977
same,normalized growth,"locus YOL006C, strain TOP1, active compounds read low",1
same,normalized growth,[22],0.932
same,normalized growth,[23],0.985
same,normalized growth,[24],1.02
CCCN(CC1CC1)c1nc(C)nc(Nc2c(Cl)cc(Cl)cc2Cl)c1Cl,normalized growth,[1],1.02
same,normalized growth,"locus YAL040C, strain CLN3, active compounds read low",1.06
same,normalized growth,"locus YCL061C, strain MRC1 (second series), active compounds read low",1
same,normalized growth,[3],1.01
same,normalized growth,"locus YDR363W, strain ESC2, active compounds read low",0.999
same,normalized growth,"locus YER002W, strain NOP16, active compounds read low",1.05
same,normalized growth,[9],1.01
same,normalized growth,[16],1.01
same,normalized growth,[17],1
same,normalized growth,[18],1.06
same,normalized growth,"locus YNL197C, strain WHI3, active compounds read low",1.13 [resistant] (active)
same,normalized growth,"locus YNL224C, strain SQS1, active compounds read low",1.05
same,normalized growth,"locus YOR083W, strain WHI5 (second series), active compounds read low",1.18 [resistant] (active)
